In PubChem BioAssay AID623868 (Vanderbilt High Throughput Screening Facility, 2012):
Hit rate of the full screen: of about 2,100 compounds, about 760 (36%) were called active. A selection follows. Unmarked numbers belong to inactive results.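 The calls were made as follows: active = thallium-flux fluorescence traces judged by eye to show enhanced or reduced glutamate response, manual score 1 or -1, so both directions (some results past the limit were not filed as active); inactive = the rest, including fluorescent or raised-baseline compounds.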

Test: non-GIRK thallium flux modulation in mGlu8 cells, confirmation, counter-screen for GIRK activator project, cell-based, HEK-293 rmGlu8, no GIRK (AID 623868);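 also: extra codes mark interference with 3 for fluorescent and 4 for baseline rise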
Settings: thallium flux fluorescence, at 10 µM, actives lie on both sides, codes: 1 enhancer, -1 blocker, 0 none, thallium stimulus containing EC20 glutamate
Work on `CC(Oc1ccc(Cl)cc1)C(=O)N/N=C/c1ccsc1` (centres undefined) yielded a manual score of 0. With `O=C(Nc1nnc(-c2ccccc2Cl)o1)c1nc2ccccc2s1` the manual score was 1 (active). `CN(C)/C=C/C(=O)/C=C/c1cn(-c2ncc(C(F)(F)F)cc2Cl)c2ccccc12` showed a manual score of 0. In the case of `O=c1c2c3c(sc2nc2n1CCCCC2)CCCCC3`, the manual score is reported as 0. With `CCOc1cc(C2NN=C(c3ccc(C)cc3)S2)ccc1O` (centres undefined) the manual score was 1 (active). For `CC(C)N(CCn1c(=S)[nH]c2ccccc2c1=O)C(C)C`, the manual score was 1 (active). Compound `CCOC(=O)c1c(NC(=S)NCCc2ccccc2)sc2c1CC(C(C)C)OC2` (centres undefined) has a manual score of 0. With `C=CCn1c(=S)[nH]c2sc3c(c2c1=O)CCC3` the manual score was 1 (active). For `CC1=NCCN1S(=O)(=O)c1cc(Cl)ccc1Cl`, the manual score was 0. For `CCNC(=S)NNC(=O)c1cccn(Cc2ccc(Cl)cc2)c1=O`, the manual score was 0. In the case of `Cn1c(SCC(=O)c2cc3ccccc3o2)nnc1-c1ccccc1`, the manual score is reported as 0. In the case of `O=C(CSc1nc2ccccc2c(=O)n1CC1CCCO1)N1CCN(c2ccccc2)CC1` (centres undefined), the manual score is reported as 0. In the case of `CCc1ccc(C2=NN(c3ccc(S(N)(=O)=O)cc3)C(c3ccc(F)cc3)C2)cc1` (centres undefined), the manual score is reported as 0. With `Cc1cccc(NC(=S)NNC(=O)c2csc3c2CCCC3)c1` the manual score was 1 (active). `O=C(NNC(=O)c1cccs1)Nc1cccc(Cl)c1` gave a manual score of 0. In the case of `CC(NC(=O)C1CC=CCC1C(=O)O)C1CC2CCC1C2` (centres undefined), the manual score is reported as 0. For `COc1ccccc1N=Cc1nc(-c2ccccc2)oc1OC(C)=O`, the manual score was -1 (active). `O=C(c1ccc(CS(=O)(=O)c2ccc(Br)cc2)o1)N1CCN(c2ncccn2)CC1` showed a manual score of 0. `CCCCn1c(SCC(=O)Nc2ccc(OC)cc2)nc2ccc(N3CCOCC3)cc2c1=O` showed a manual score of 0. Work on `O=c1sc(N2CCN(c3ccccc3F)CC2)nc2ccsc12` yielded a manual score of 0. In the case of `CC1(C)CC(=O)C2=C(C1)OC(/N=C/N1CCOCC1)=C(C#N)C2c1ccccc1` (centres undefined), the manual score is reported as -1 (active). For `COc1ccc2nc(N=Nc3ccc(O)c4ccccc34)sc2c1`, the manual score was 0. For `CC(C)N(C(=O)CN(C#N)c1nc(N(C)C)nc(N(C)C)n1)c1ccccc1`, the manual score was 0. With `O=C(Nc1ccc(F)cc1)c1cccc2c1C(=O)N(Cc1ccccn1)C2` the manual score was 0. In the case of `O=C(CNC(=S)NC(=O)c1cccs1)c1ccccc1`, the manual score is reported as 1 (active). `Cc1ccc(C)n1-c1ccc(C(=O)NN)cc1` showed a manual score of 0. `O=C(Nc1ccc(O)c(-c2nc3ccccc3s2)c1)C1=COCCO1` gave a manual score of 0. Work on `O=C(O)CCC(=O)NC1CCCCCCC1` yielded a manual score of 0. Compound `Cc1cc(NC(=O)CSc2nc3ccsc3c(=O)n2NC(=O)c2ccccc2)no1` has a manual score of 0.
